The source made the active and inactive calls. Unless noted, the rule behind the calls is not given here.
Tests used:
[1] = anti-His antibody binders, primary screen, artefact control for SMM control protein annotation, biochemical, small-molecule microarray, 635 nm fluorescence (AID 1128); details: anti-His Alexa647 antibody binding, higher = more signal;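 note: score merges feature fluorescence with signal-to-noise for each printed compound spot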
[2] = system: Human papillomavirus type 1a E7 protein (residues 1-88); assay: HPV1a E7 small-molecule binders, primary screen, biochemical, small-molecule microarray, residues 1-88, 635 nm (AID 1129); details: small-molecule microarray binding, fluorescence 635 nm; higher = more signal
[3] = target: Focal adhesion kinase 1 (Homo sapiens) (UniProt Q05397); assay: small-molecule microarray binders of FAK, primary screen, biochemical, 635/667 nm fluorescence, BSA, DTT (AID 1130); details: PTK2 binding, 635 nm fluorescence, higher = more signal;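 note: composite of spot emission at 667 nm and signal to noise over triplicate slides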
Focal adhesion kinase 1 (Homo sapiens), sequence (Q05397 whole entry, looked up): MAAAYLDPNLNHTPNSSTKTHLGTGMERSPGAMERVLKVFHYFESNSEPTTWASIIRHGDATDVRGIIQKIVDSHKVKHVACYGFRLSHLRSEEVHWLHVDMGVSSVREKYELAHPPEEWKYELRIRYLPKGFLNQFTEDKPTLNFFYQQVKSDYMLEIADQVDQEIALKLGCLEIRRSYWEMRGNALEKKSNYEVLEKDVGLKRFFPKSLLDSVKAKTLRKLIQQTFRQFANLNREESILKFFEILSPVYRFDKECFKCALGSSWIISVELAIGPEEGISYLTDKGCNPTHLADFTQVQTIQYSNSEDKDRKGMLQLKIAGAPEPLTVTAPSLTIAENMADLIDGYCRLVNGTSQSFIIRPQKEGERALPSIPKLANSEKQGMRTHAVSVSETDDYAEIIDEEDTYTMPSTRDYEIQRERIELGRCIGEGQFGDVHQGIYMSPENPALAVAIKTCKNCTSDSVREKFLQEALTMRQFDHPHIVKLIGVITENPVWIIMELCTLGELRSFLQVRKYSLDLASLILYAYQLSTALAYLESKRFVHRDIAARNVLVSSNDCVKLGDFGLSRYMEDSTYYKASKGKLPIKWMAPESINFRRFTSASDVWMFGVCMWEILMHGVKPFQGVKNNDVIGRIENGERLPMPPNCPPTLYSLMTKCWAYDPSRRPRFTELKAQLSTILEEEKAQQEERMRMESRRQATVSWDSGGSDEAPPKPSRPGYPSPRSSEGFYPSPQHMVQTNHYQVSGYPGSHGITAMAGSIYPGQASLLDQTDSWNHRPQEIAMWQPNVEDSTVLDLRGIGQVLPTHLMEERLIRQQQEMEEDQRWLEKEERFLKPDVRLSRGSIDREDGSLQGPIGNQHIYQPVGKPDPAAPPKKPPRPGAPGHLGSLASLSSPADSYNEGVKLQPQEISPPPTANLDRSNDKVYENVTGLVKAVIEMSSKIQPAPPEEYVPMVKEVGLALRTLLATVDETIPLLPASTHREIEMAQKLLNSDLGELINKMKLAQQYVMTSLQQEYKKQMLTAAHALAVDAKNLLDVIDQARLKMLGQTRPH

[4] = system: Fibrinogen (Alexa647-labelled); assay: fibrinogen binders on compound microarrays, profiling panel, artefact control for SMM control-protein annotation, biochemical, small-molecule microarray, 635/667 nm fluorescence (AID 1131); details: fibrinogen-A647 binding fluorescence, higher = more signal;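 note: z-score merges 667 nm fluorescence with per-spot signal-to-noise over triplicate slides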
[5] = target: Follistatin (Homo sapiens) (UniProt P19883); assay: follistatin binders on small-molecule microarrays, primary screen, biochemical, small-molecule microarray, 635/667 nm fluorescence (AID 1132); details: FST binding, 635 nm fluorescence, higher = more signal
Follistatin (Homo sapiens), sequence (P19883 whole entry, looked up): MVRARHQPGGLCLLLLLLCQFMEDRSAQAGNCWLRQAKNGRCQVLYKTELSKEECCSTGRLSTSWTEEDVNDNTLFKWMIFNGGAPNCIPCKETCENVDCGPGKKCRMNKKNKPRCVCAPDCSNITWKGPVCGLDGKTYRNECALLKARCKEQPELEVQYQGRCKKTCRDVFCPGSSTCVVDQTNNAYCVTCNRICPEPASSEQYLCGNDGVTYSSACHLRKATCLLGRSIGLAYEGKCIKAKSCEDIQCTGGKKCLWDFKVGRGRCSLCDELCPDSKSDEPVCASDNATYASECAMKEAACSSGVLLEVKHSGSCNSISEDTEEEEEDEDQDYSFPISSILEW

[6] = target: Fibroblast growth factor 2 (Homo sapiens) (UniProt P09038); assay: FGF2 binders on small-molecule microarrays, primary screen, biochemical, small-molecule microarray, 635/667 nm fluorescence (AID 1133); details: small-molecule microarray binding, FGF2, fluorescence 635/667; higher = more signal
Fibroblast growth factor 2 (Homo sapiens), sequence (P09038 whole entry, looked up): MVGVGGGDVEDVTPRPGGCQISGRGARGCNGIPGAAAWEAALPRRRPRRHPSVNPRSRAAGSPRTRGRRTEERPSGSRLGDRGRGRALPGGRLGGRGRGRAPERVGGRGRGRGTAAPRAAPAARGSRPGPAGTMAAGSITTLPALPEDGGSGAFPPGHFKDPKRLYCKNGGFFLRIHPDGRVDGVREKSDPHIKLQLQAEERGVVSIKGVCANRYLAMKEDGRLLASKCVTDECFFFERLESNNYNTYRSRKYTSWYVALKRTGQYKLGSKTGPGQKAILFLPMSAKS

[7] = mitochondrial membrane potential change in A549 cells, profiling panel, cell-based, JC-1 fluorescence, basal, 24 h, 100 nL (AID 1138); details: higher = more signal;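 note: A549 lung adenocarcinoma cells under basal conditions with no added stimulus; test concentration not given here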
Lefty1 = Lefty1 binders on small-molecule microarrays, primary screen, biochemical, small-molecule microarray, 635/667 nm fluorescence (AID 1139); details: small-molecule microarray binding, fluorescence 635/667; higher = more signal
[8] = system: wheat germ agglutinin (Triticum aestivum), Alexa647-labelled; assay: wheat germ agglutinin binders on compound microarrays, profiling panel, artefact control for SMM control-protein annotation, biochemical, small-molecule microarray, 635/667 nm fluorescence (AID 1140); details: WGA-A647 binding, 635 nm fluorescence, higher = more signal;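 note: score merges 667 nm feature emission with signal to noise over triplicate slides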
[9] = target: Luciferin 4-monooxygenase (Photinus pyralis) (UniProt P08659); assay: firefly luciferase enzyme inhibitors, primary screen, biochemical, luminescence, purified enzyme, 2006 set (AID 1141); details: SteadyGlo luminescence, 30 min, higher = more signal, called active from +8 up or from −8 down;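 note: cell-free assay with purified firefly luciferase at 100 ng per well in PBS; test concentration not given here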
Luciferin 4-monooxygenase (Photinus pyralis), sequence (P08659 whole entry, looked up): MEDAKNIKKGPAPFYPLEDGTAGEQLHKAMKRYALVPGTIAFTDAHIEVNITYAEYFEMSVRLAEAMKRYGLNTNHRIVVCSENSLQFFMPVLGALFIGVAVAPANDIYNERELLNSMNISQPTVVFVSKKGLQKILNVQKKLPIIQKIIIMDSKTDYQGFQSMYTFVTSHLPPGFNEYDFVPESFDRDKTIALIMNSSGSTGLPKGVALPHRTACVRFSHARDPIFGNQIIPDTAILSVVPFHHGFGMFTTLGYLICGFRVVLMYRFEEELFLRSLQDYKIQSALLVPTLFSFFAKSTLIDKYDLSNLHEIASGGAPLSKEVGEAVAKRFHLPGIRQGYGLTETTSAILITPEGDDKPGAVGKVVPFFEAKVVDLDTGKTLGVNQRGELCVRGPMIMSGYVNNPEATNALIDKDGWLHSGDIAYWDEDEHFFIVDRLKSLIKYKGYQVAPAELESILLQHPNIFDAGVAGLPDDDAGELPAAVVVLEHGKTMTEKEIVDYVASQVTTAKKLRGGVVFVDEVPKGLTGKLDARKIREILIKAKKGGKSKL

[10] = system: Wnt5a (protein binding on small-molecule microarray); assay: Wnt5a binders on small-molecule microarray, primary screen, biophysical, 635/667 nm fluorescence (AID 1142); details: 635 nm fluorescence, higher = more signal;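 note: fluorescence read at 667 nm with signal to noise per printed feature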
[11] = cell viability in Huh7 cells, primary screen, cytotoxicity control for HCV replication inhibitor project, CellTiter-Glo luminescence, basal, 48 h (AID 1143); details: Huh7 HCV replicon, higher = more signal, called active from +8 up or from −8 down;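 note: Huh7 hepatoma cells carrying a hepatitis C replication reporter with no stimulus; test concentration not given here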
[12] = P. aeruginosa biofilm formation inhibitors, primary screen, PAO1 strain, BacTiter-Glo luminescence, LB-PBS (AID 1144); details: 12 h, higher = more signal
[13] = CREB reporter modulators without forskolin, primary screen, cell-based, PC12, CRE-LacZ reporter, unstimulated (AID 1145); details: no forskolin, luminescence, 4.5 h, higher = more signal, called active from +8 up or from −8 down
[14] = CREB reporter modulators under forskolin, primary screen, cell-based, PC12, CRE-LacZ reporter, forskolin-stimulated (AID 1146); details: luminescence, 4.5 h, higher = more signal, called active from +8 up or from −8 down;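 note: PC12 cells with 6xCRE LacZ reporter stimulated by forskolin 10 µM; beta-galactosidase reporter signal reflecting CREB driven transcription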
[15] = target: Streptavidin (Streptomyces avidinii) (UniProt P22629); assay: streptavidin binders on small-molecule microarray, primary screen, artefact control for SMM compound annotation, biophysical, 635/667 nm fluorescence (AID 1147); details: streptavidin binding, higher = more signal;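 note: signal reflects streptavidin binding to arrayed compounds as a control protein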
Streptavidin (Streptomyces avidinii), sequence (P22629 whole entry, looked up): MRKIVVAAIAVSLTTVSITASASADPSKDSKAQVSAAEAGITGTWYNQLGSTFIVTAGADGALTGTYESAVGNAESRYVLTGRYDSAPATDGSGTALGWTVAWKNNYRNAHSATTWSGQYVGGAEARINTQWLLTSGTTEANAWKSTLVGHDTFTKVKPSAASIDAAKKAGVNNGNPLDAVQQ

[16] = small-molecule binders of probe aInhba, primary screen, biochemical, small-molecule microarray, 635/667 nm fluorescence (AID 1148); details: higher = more signal;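 note: score merges 667nm spot fluorescence with signal-to-noise for antibody binding to printed compounds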
Torsin-1A (Homo sapiens) [17] = target: Torsin-1A (Homo sapiens) (UniProt O14656); assay: torsin A binders from cell lysate, primary screen, small-molecule microarray, wild-type, 635/667 nm (AID 1149); details: COS7 hTOR1A-WT lysate, 635 nm fluorescence, higher = more signal
Torsin-1A (Homo sapiens), sequence (O14656 whole entry, looked up): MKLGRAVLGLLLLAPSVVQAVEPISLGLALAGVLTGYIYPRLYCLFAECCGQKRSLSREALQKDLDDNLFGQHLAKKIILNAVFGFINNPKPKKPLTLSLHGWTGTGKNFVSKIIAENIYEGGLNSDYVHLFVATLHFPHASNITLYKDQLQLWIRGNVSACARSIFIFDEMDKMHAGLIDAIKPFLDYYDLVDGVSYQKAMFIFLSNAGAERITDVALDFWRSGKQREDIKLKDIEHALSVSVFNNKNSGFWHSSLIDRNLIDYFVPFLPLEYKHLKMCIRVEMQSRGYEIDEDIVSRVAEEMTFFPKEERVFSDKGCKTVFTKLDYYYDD

Torsin-1A (Homo sapiens) [18] = target: Torsin-1A (Homo sapiens) (UniProt O14656); assay: small-molecule binders of mutant TOR1A in lysate, primary screen, cell lysate, small-molecule microarray, COS7 lysate, 635/667 nm fluorescence (AID 1150); details: COS7 hTOR1A mutant lysate, 635 nm fluorescence, higher = more signal;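 note: score pools 667 nm emission and signal to noise measuring lysate protein binding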
[19] = system: Sonic hedgehog protein (Shh); assay: small-molecule binders of Shh protein, primary screen, biochemical, small-molecule microarray, 635/667 nm fluorescence (AID 1151); details: small-molecule microarray binding, 635 nm fluorescence; higher = more signal;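 note: Shh protein binding to compounds spotted on small-molecule microarray slides; score combines spot fluorescence intensity with signal-to-noise across triplicate slides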

Row | SMILES | composite z-score [1] | composite z-score [2] | composite z-score [3] | composite z-score [4] | composite z-score [5] | composite z-score [6] | z-score [7] | composite z-score (Lefty1) | composite z-score [8] | z-score [9] | composite z-score [10] | z-score [11] | z-score [12] | z-score [13] | z-score [14] | composite z-score [15] | composite z-score [16] | composite z-score (Torsin-1A (Homo sapiens) [17]) | composite z-score (Torsin-1A (Homo sapiens) [18]) | composite z-score [19]
1 | O=C(CS)NCCCCCCNC(=O)[C@@H]1C[C@@H]2C(=O)N3CCC[C@H]3C(=O)N2[C@@H]1c1cccc(OCCO)c1 | 0.824 | 1.13 | 0.459 | 0.642 | 1.1 | 1.59 | 0.503 | 0.361 | 0.832 | -0.681 (inactive) | 0.939 | -0.497 (inactive) | -1.05 (inactive) | -1.35 (inactive) | -1.07 (inactive) | 0.283 | -0.128 | 1.19 | 1.34 | 1.7
2 | O=C1NC(=O)C2C1C=CC(C(O)c1c(F)cccc1Cl)N2Nc1ccccn1 (stereo not given) | 0.582 | 0.257 | 0.202 | 0.776 | 0.477 | 0.731 | 0.52 | -0.236 | 0.228 | -0.194 (inactive) | 0.233 | 0.63 (inactive) | 0.475 (inactive) | 0.0535 (inactive) | 0.204 (inactive) | -0.201 | -0.0195 | 0.355 | 0.222 | -0.0146
3 | COC(=O)[C@@]1(Cc2ccc(OC)cc2)[C@H]2c3cc(C(=O)N4CCCC4)n(CCc4cc5ccccc5[nH]4)c3C[C@H]2CN1C(=O)c1ccccc1 | 2.2 | 1.25 | 0.832 | 0.98 | 1.18 | 0.754 | 1.3 | -0.246 | 1.05 | 1.91 (inactive) | 0.409 | -1.84 (inactive) | 0.497 (inactive) | -0.189 (inactive) | 0.375 (inactive) | 1.58 | 0.352 | 0.368 | 1.38 | -0.309
4 | COc1ccc(NN2C(C(O)c3ccccn3)C=CC3C(=O)N(C4CCCCC4)C(=O)C32)cc1 (stereo not given) | 0.914 | 1.22 | 0.342 | 0.955 | 0.888 | 0.421 | 0.717 | -0.223 | 0.836 | -2.74 (inactive) | 0.483 | -0.924 (inactive) | -1.43 (inactive) | -0.471 (inactive) | -0.119 (inactive) | 1.37 | 0.0183 | 0.0607 | 0.542 | -0.0244
5 | CN(C)CCCNC(=O)[C@@H]1c2ccccc2C(=O)N(CC23CC4CC(CC(C4)C2)C3)[C@H]1c1ccc(CO)cc1 | 2.44 | 1.27 | 0.0169 | 0.954 | 1.21 | 0.788 | 1.36 | 1.26 | 0.665 | 0.717 (inactive) | 0.528 | -4.72 (inactive) | -0.465 (inactive) | -0.322 (inactive) | -0.0221 (inactive) | 1.12 | 0.016 | 0.954 | 0.808 | 1.5
